Experimental data: the supplement of paper PMC9694430

Tests used:
Experiment in all cases: thermal shift delta Tm vs DMSO control; higher = stronger stabilization (binding)
Details in all cases: 12.5 µM; protein concentration 2 µM
LOC_OS02G45750-cb003 = test system: LOC_OS02G45750-cb003
Summary of the method: (§1)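 Rice kinase domain constructs were expressed in E. coli, purified, and tested by differential scanning fluorimetry with compound added in DMSO. Each well of a 96-well plate held 19.5 μl of 2 μM kinase in 100 mM potassium phosphate pH 7.5, 150 mM NaCl, 10% glycerol and 5 × SYPRO Orange, and fluorescence was read from 25°C to 95°C at 0.05°C/s. The melting temperature shift is the mean of triplicates, taken against protein with DMSO alone after Boltzmann fitting.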

LOC_OS02G54510-cb004 = test system: LOC_OS02G54510-cb004
Summary of the method: as §1

LOC_OS03G04050-cb001 = test system: LOC_OS03G04050-cb001
Summary of the method: as §1

LOC_OS03G12390-cb001 = test system: LOC_OS03G12390-cb001
Summary of the method: as §1

LOC_OS03G27990-cb004 = test system: LOC_OS03G27990-cb004
Summary of the method: as §1

LOC_OS03G50450-cb001 = test system: LOC_OS03G50450-cb001
Summary of the method: as §1

LOC_OS03G50810-cb003 = test system: LOC_OS03G50810-cb003
Summary of the method: as §1

LOC_OS04G35114-cb001 = test system: LOC_OS04G35114-cb001
Summary of the method: as §1

LOC_OS04G38480-cb003 = test system: T1, LOC_OS04G38480-cb003
T1 sequence (whole entry): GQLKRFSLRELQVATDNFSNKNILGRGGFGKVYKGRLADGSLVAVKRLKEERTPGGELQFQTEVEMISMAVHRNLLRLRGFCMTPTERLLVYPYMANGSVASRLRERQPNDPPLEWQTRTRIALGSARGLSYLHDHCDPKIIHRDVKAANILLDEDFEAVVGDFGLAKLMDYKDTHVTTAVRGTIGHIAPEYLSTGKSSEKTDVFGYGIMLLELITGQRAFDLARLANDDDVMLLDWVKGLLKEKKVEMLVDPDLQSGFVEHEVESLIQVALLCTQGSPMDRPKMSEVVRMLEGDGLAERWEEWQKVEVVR
Summary of the method: as §1

LOC_OS04G41100-cb001 = test system: T2, LOC_OS04G41100-cb001
T2 sequence (whole entry): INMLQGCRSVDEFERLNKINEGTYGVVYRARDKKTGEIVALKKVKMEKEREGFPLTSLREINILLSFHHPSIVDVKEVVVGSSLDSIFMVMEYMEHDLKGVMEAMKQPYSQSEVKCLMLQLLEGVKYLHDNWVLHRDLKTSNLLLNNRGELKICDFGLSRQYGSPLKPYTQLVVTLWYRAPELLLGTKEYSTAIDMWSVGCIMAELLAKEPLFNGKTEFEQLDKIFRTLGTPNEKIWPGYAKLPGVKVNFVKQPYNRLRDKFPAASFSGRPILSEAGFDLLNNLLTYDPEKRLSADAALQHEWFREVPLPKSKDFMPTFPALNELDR
Summary of the method: as §1

LOC_OS04G57630-cb004 = test system: LOC_OS04G57630-cb004
Summary of the method: as §1

LOC_OS05G07850-cb002 = test system: LOC_OS05G07850-cb002
Summary of the method: as §1

LOC_OS05G28520-cb001 = test system: LOC_OS05G28520-cb001
Summary of the method: as §1

LOC_OS05G30820-cb001 = test system: LOC_OS05G30820-cb001
Summary of the method: as §1

LOC_OS05G43570-cb004 = test system: LOC_OS05G43570-cb004
Summary of the method: as §1

LOC_OS06G16330-cb003 = test system: LOC_OS06G16330-cb003
Chain of LOC_OS06G16330-cb003 (as listed by the source): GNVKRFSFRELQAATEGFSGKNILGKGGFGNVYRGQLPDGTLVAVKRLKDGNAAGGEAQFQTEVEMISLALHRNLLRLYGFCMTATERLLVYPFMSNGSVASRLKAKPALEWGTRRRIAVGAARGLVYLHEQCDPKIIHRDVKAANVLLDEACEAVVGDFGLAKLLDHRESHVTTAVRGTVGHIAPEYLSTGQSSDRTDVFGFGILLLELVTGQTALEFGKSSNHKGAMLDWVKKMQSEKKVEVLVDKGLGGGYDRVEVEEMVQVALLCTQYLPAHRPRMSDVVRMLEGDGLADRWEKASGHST
Summary of the method: as §1

LOC_OS06G22820-cb001 = test system: T3, LOC_OS06G22820-cb001
T3 sequence (whole entry): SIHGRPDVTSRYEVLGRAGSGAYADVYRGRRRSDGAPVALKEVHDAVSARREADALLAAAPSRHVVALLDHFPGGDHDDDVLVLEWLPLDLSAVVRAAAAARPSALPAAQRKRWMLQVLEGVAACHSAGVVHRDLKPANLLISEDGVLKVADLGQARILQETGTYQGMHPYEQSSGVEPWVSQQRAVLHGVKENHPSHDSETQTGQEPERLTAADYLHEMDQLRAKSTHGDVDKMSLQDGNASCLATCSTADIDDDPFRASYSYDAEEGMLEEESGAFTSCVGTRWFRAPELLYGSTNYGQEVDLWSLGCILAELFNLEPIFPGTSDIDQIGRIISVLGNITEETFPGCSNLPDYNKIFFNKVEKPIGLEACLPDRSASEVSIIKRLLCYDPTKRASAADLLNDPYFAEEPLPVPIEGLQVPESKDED
Summary of the method: as §1

LOC_OS07G06570-cb004 = test system: LOC_OS07G06570-cb004
Summary of the method: as §1

LOC_OS07G07230-cb001 = test system: LOC_OS07G07230-cb001
Summary of the method: as §1

LOC_OS05G16824-cb004 = test system: LOC_OS05G16824-cb004
Summary of the method: as §1

Structure (SMILES) | thermal shift delta Tm (LOC_OS02G45750-cb003) [°C] | thermal shift delta Tm (LOC_OS02G54510-cb004) [°C] | thermal shift delta Tm (LOC_OS03G04050-cb001) [°C] | thermal shift delta Tm (LOC_OS03G12390-cb001) [°C] | thermal shift delta Tm (LOC_OS03G27990-cb004) [°C] | thermal shift delta Tm (LOC_OS03G50450-cb001) [°C] | thermal shift delta Tm (LOC_OS03G50810-cb003) [°C] | thermal shift delta Tm (LOC_OS04G35114-cb001) [°C] | thermal shift delta Tm (LOC_OS04G38480-cb003) [°C] | thermal shift delta Tm (LOC_OS04G41100-cb001) [°C] | thermal shift delta Tm (LOC_OS04G57630-cb004) [°C] | thermal shift delta Tm (LOC_OS05G07850-cb002) [°C] | thermal shift delta Tm (LOC_OS05G28520-cb001) [°C] | thermal shift delta Tm (LOC_OS05G30820-cb001) [°C] | thermal shift delta Tm (LOC_OS05G43570-cb004) [°C] | thermal shift delta Tm (LOC_OS06G16330-cb003) [°C] | thermal shift delta Tm (LOC_OS06G22820-cb001) [°C] | thermal shift delta Tm (LOC_OS07G06570-cb004) [°C] | thermal shift delta Tm (LOC_OS07G07230-cb001) [°C] | thermal shift delta Tm (LOC_OS05G16824-cb004) [°C]
Oc1ccc(-c2nc(-c3ccc(F)cc3)c(-c3ccncc3)[nH]2)cc1 | 0.9 | 1.58 | 0.9 | 0.88 | 0.55 | 0.44 | 0.55 | 2.01 | 1.53 | 1.35 | 0.57 | 1.26 | 1.33 | 0.88 | 1.13 | 0.09 | 0.97 | 1.08 | 0.48 | 
Cn1sc(=O)n(Cc2ccccc2)c1=O | -1.04 | -2 | -0.78 | -3.39 | -9.72 | -0.11 | -3.78 | 0.63 | 1.35 | 0.43 | -1.01 | -2.47 | 1.84 | 0.45 | 0.04 |  | 0.72 | 0.43 | -0.42 | 4.99
C=CC(=O)N[C@H]1CCOC[C@H]1Nc1ncc2cc(-c3c(Cl)c(OC)cc(OC)c3Cl)ccc2n1 | 1.19 | -0.3 | 0.08 | -0.37 | -0.08 | 0.02 | -0.2 | 0.09 | 0.04 | 0.17 | 0.02 | 0.63 | 0.07 | 0 | -0.08 | -0.57 | 0.4 | 0.52 | 0.76 | 
Nc1nccc(Oc2ccc3c(C(=O)Nc4cccc(C(F)(F)F)c4)cccc3c2)n1 | -1.33 | 0.78 | 0.37 | -0.16 | 0.11 | -0.18 | 0.17 | 0.62 | 1.77 | 0.51 | 0.43 | -1.62 | 0.93 | 0.73 | 0.58 | 0 | 0.99 | 1.61 | 0.15 | -1.01
O=c1c(O)c(-c2ccc(O)c(O)c2)oc2cc(O)cc(O)c12 [Quercetin] | 3.32 | 0.4 | 0.73 | 5.69 | 2.91 | 2.18 | 2.6 | 4.71 | 3.37 | 0.61 | 0.22 | 10.2 | 0.95 | 0.67 | 1.19 | 5.31 | 1.15 | -0.26 | -0.07 | 3.82
CN(C)S(=O)(=O)c1ccc2c(c1)/C(=C/c1cc3c([nH]1)CCCC3)C(=O)N2 | 0 | 1.15 | 0.65 | 0.26 | 0.61 | 0.97 | 0 | 0 | 6.35 | 0.43 | 1.35 | 7.38 | 1.28 | 1.28 | 0.71 |  | 1.01 | 1.01 | 0.86 | -3.8
NC(=O)c1ccc2nc(-c3ccc(Oc4ccc(Cl)cc4)cc3)[nH]c2c1 [Chk2 Inhibitor II (BML-277)] | -1.27 | -0.11 | 0.47 | 0.95 | 0.3 | 0.23 | 0.22 | 0.43 | 0.19 | -0.49 | -0.02 | 3.29 | 0.29 | -0.18 | 0.06 | 0.28 | 0.74 | -0.16 | -0.75 | 2.79
Cc1nc2c(-c3cnc(N)nc3)nc(N3CCOCC3)nc2n1C(C)C | 0.88 | 0.46 | 0.51 | 0.59 | 0.15 | 0.73 | 0.44 | 1.59 |  |  | 0.5 | 2.64 | 0.5 | 0.32 |  |  |  | 1.35 | -0.09 | 0.17
Nc1ncc(-c2ccnc(Nc3ccncc3)n2)c(CC2CC2)n1 | 2.65 | 0.44 | 0.08 | 0.7 | 0.32 | 0.09 | 0.92 | 1.69 | 2.3 | 0.78 | 0.81 | 7.15 | 0.45 | 0.44 | 0.4 | 3.58 | 0.78 | 1.03 | -0.19 | 0.92
Cc1ncc(CCCN(C)C)cc1Nc1ncc2c(n1)-c1ccc(C(F)(F)F)cc1NC(=S)C2 | 1.25 | 0.09 | 0.4 | 3.03 | 0.91 | 0.13 | 0.62 | 0.02 | 0.51 | 0.47 | -0.2 | -0.13 | 0.71 | 0.52 | 0.48 | 0.15 | 0.79 | 1.65 | 0.32 | 3.13
